Assay results taken from ChEMBL document CHEMBL1157539, “Thousands of chemical starting points for antimalarial lead identification” (Nature, 2010).

Columns and labels:
Assay type in all cases: functional
[1] = test system: Plasmodium falciparum; assay: GSK_TCMDC: Inhibition of Plasmodium falciparum 3D7 in whole red blood cells, using parasite LDH activity as an index of growth. Test compounds present at 2uM
[2] = test system: Plasmodium falciparum; assay: GSK_TCMDC: Inhibition of Plasmodium falciparum Dd2 in whole red blood cells, using parasite LDH activity as an index of growth. Test compounds present at 2uM
[3] = test system: HepG2; assay: GSK_TCMDC: Percent inhibition of human HepG2 cell line. Test compounds present at 10uM.

Compound | Inhibition [1] [%] | Inhibition [2] [%] | Inhibition [3] [%]
CCc1ccc(NC(=O)N(CCCN2CCN(C)CC2)Cc2csc(-c3ccc(CNCc4ccccc4)cc3)n2)cc1.O=C(O)C(F)(F)F | 99 | 80 | 17
Nc1ncc(-c2ccc3[nH]ccc3c2)c2ccc(-c3ccncc3)cc12 | 100 | 100 | 42
Cc1cc(NC(=O)NCCN2CCC(NS(=O)(=O)c3ccccc3Cl)C2)c2ccccc2n1 (stereo unspecified) | 97 | 43 | 1
CCN1CCN(c2cc(C)c3cc(NC(=O)c4cccc(Cl)c4)ccc3n2)CC1 | 100 | 58 | 4
O=C(CC1CCCCC1)NCC(NCCCNc1cc(=O)c2ccccc2[nH]1)c1cc(Br)cc(Br)c1 (stereo unspecified) | 95 | 52 | 8
O=C(NC1CCN(Cc2ccc3c(c2)OCCO3)CC1)c1ccc(-c2cccc(Cl)c2)s1.O=C(O)C(F)(F)F | 93 | 9 | 46
CCN(c1ccccc1)S(=O)(=O)c1ccc(OC)c(NC(=O)c2cccc(C(F)(F)F)c2)c1 | 90 | 70 | 9
O=C(C=Cc1ccc(Cl)c(Cl)c1)NCCCCCN1CCCC(CCCNS(=O)(=O)c2cccc(C(F)(F)F)c2)C1 (stereo unspecified) | 94 | 33 | 81
Cc1oc(-c2ccccc2)nc1CCOc1ccc(C[C@H](Nc2ccccc2C(=O)c2ccccc2)C(=O)NCc2ccccn2)cc1 | 88 | 54 | 0
COc1ccc(C(C)Nc2nc(N)c3cc(OC)c(OC)cc3n2)cc1.Cl (stereo unspecified) | 100 | 28 | 23
COc1cccc(C=NNc2cc(C)nc3c(OC)cccc23)c1 | 99 | 58 | 6
CC(C)C(C(=O)Nc1ccc(S(=O)(=O)N(C)C)cc1)c1ccc(Cl)cc1 (stereo unspecified) | 100 | 98 | 27
Cc1cc(N[C@@H](C)C(=O)Nc2ccccc2)nc(NCCc2ccc(F)cc2)n1.O=C(O)C(F)(F)F | 100 | 43 | 33
Cc1cccc2nc(-c3cccc(-c4ccc(NC(=O)c5c[nH]cn5)cc4)c3)[nH]c12 | 100 | 48 | 8
CCN(CC(C)O)C(=O)c1ccc(-c2ccc(-c3nc4cccc(C)c4[nH]3)cc2)cc1 (stereo unspecified) | 94 | 13 | 18
COCCNCc1cccc(-c2ccc(CNC3CCN(Cc4ccccc4)CC3)cc2)c1.O=C(O)C(F)(F)F | 100 | 97 | 34
COc1ccc(Cn2c(SCc3ccc(C)cc3)nc3cc(OC)c(OC)cc3c2=N)cc1Cl | 92 | 7 | 50
CCOc1cc(C(=O)NCc2cc(Cl)cc(Cl)c2)ccc1-c1nc2cc(Cl)ccc2[nH]1 | 100 | 5 | 1
CCCCCCCC1CCN(C[C@H](O)c2ccnc3ccc(OC)cc23)CC1.O=C(O)C(=O)O | 94 | 81 | 23
COC(=O)c1cccc(NC(=O)NC2CCN(c3ccnc(Nc4ccc(OC)cc4)n3)C2)c1 (stereo unspecified) | 99 | 65 | 1
CN(C)CCCOc1ccc(CCCCc2ccc(Cl)cc2C(=O)c2ccccc2)cc1.O=C(O)C(=O)O | 92 | 8 | 8
COc1ccc(C(C(=O)NC2CCN(C[C@H](O)c3ccnc4ccc(OC)cc34)CC2)N2CCN(c3ccc(F)cc3)CC2)cc1 (stereo partly specified) | 97 | 86 | 16
Cc1cccc2nc(-c3cccc(-c4ccc(NC(=O)C(C)CN5CCOCC5)cc4)c3)[nH]c12 (stereo unspecified) | 93 | 30 | 7
CC(C)CC(=O)N1CCNC[C@@H]1C(=O)NC1CC1.O=C(O)C(F)(F)F | 82 | 0 | 0
CCOC(=O)c1ccc(N2CCN(c3cc(Cl)ccc3C)CC2)c(NC(=O)Nc2ccc(Cl)c(Cl)c2)c1 | 99 | 99 | 10
O=C(Nc1ccc(-c2nc3ccccc3[nH]2)cc1)c1cccc(S(=O)(=O)N2CCOCC2)c1 | 89 | 43 | 6
Cc1ccc(C(C#N)c2ccc3c(C(F)(F)F)cc(C(F)(F)F)nc3n2)cc1 (stereo unspecified) | 96 | 36 | 14
